Compound activity from PubChem.
MCF10A rereplic – A quantitative high throughput screen for small molecules that induce DNA re-replication in MCF 10a normal breast cells; AID 624296, 2012; 350,000 tested, 2.9% active; MCF 10A DNA re-replication, Hoechst nuclear intensity, 48 h; Potency, µM (doses to about 46.1 µM), most hits filed as activators; also: nearly all actives have a fitted effect of over 50% in size
KB-V1 MDR tox – qHTS assay for MDR1-selective chemotherapeutics: Primary screen using the drug-selected MDR subline cells KB-V1; KB-V1 MDR cells viability, CellTiter-Glo, 72 h; Potency, µM (series often up to 46.1 µM), most hits filed as cytotoxic; 400,000 tested, 3.4% active; AID 1347076, 2019; also: nearly all actives have a fitted effect of over 60% in size
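qHTS viability screen in drug-selected KB-V1 MDR cells: 72 h compound treatment at 37 degrees C, ATP luminescence end point.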
KB-3-1 tox – qHTS assay for MDR1-selective chemotherapeutics: Primary screen using the parental adenocarcinoma cell KB-3-1; KB-3-1 viability, CellTiter-Glo ATP luminescence, 72 h; Potency, µM (highest dose often 46.1 µM), hits mostly cytotoxic; 400,000 tested, 1.4% active; AID 1347075, 2019; also: nearly all actives have a fitted effect of over 60% in size
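KB-3-1 cells, DMEM (no phenol red) + 10% FBS; compound by pin transfer, 72 h, 37 °C. Readout: CellTiter-Glo luminescence after 10 min. Data normalized, curve-fitted.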
IL1B secr inh – qHTS for Inhibitors of Inflammasome Signaling: IL-1-beta AlphaLISA Primary Screen; THP-1 LPS/ATP IL-1B secretion, AlphaLISA, 16 h; hits give low values; activity change, % at 57.5 µM; 360,000 tested, 4.7% active; AID 743279, 2014; in the data active = activity change below about -50%; inconclusive = mostly about -30% to -49%
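THP-1 cells pretreated 1 hr with compounds (up to 57.5 uM final), then stimulated with LPS (250 ng/mL final) plus ATP (1.25 mM final); secreted IL-1B measured by AlphaLISA after 16 hr, decreased signal indicating inhibition.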
SW480 rereplic – A quantitative high throughput screen for small molecules that induce DNA re-replication in SW480 colon adenocarcinoma cells | SW480 DNA re-replication, Hoechst DNA content imaging, 48 h | Potency, µM (doses to about 46.1 µM), actives largely listed as activators | 340,000 tested, 1.8% active | AID 624297, 2012; also: nearly all actives have a fitted effect of over 55% in size
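Image-based DNA-content assay: after two days of treatment, nuclei were labelled with the DNA dye Hoechst and imaged, and hits were compounds raising the count of nuclei showing high fluorescence intensity.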
Each line names hits and unclear results; the compound was inactive in the other large screens. This is a sample that favours compounds with a hit; in the whole collection about 9.9% have one here. Unless noted, calls follow the shape of the dose curve; as a rule, active = well fitted curve in the direction sought with a large enough effect; inconclusive = small, poorly fitted or top-dose-only effect, or another doubt; inactive = no such curve, though single readings can be large; an effect the other way counts as inactive or inconclusive.

COCC(=O)Nc1cccc(C(F)(F)F)c1	none
CC(C)NC(=O)C1(C)CN(S(C)(=O)=O)CC(=O)N1Cc1cccc(C(F)(F)F)c1 (stereo not given)	none (no result: MCF10A rereplic, SW480 rereplic)
CCCN(CCC)c1nc(-c2ccccn2)nc2ccccc12	MCF10A rereplic 21µM, KB-V1 MDR tox 2.9µM, KB-3-1 tox 4.6µM, IL1B secr inh -96, SW480 rereplic 10µM
COc1ccccc1NS(=O)(=O)c1cc(NC(=O)c2[nH]c(C)c(C(C)=O)c2C)ccc1N1CCOCC1	KB-3-1 tox inconclusive
N#CC1(NC(=O)CSc2nc3ccc([N+](=O)[O-])cc3s2)CCCCC1	KB-V1 MDR tox inconclusive
COc1ccc(CN2C(=O)c3cccc4cccc2c34)cc1F	MCF10A rereplic 21µM, KB-V1 MDR tox inconclusive, SW480 rereplic inconclusive
CC[n+]1c(/C=C(\C)Nc2ccccc2)sc2ccccc21	KB-V1 MDR tox 20.6µM, KB-3-1 tox inconclusive, IL1B secr inh -80.2
Cc1cc(-c2ccc(N=Nc3c(S(=O)(=O)O)cc4cc(S(=O)(=O)O)cc(N)c4c3O)c(C)c2)ccc1N=Nc1c(S(=O)(=O)O)cc2cc(S(=O)(=O)O)cc(N)c2c1O	none (no result: KB-V1 MDR tox, KB-3-1 tox, IL1B secr inh)
Cc1cc(C)c2c(=O)c3c(oc2c1)C(=O)N(CCCOC(C)C)C3c1ccccc1F (stereo not given)	none (no result: MCF10A rereplic, IL1B secr inh, SW480 rereplic)
O=[N+]([O-])c1cccc(C=NNc2ccccc2)c1	MCF10A rereplic inconclusive, KB-3-1 tox inconclusive, IL1B secr inh -65
O=C(c1ccccc1Br)N(Cc1ccccc1)c1ccccc1	IL1B secr inh -57, SW480 rereplic inconclusive
CCCn1c(SCc2nc3ccccc3s2)n[nH]c1=O	none
CC1CCN(c2ccccc2NC(=O)c2ccc(N3CCOCC3)c([N+](=O)[O-])c2)CC1	MCF10A rereplic 16µM
O=C(CCl)N1c2ccccc2Sc2ccc3ccccc3c21	KB-V1 MDR tox inconclusive, IL1B secr inh -104.4 (no result: MCF10A rereplic, SW480 rereplic)
CCOC(=O)N1C/C(=C\c2ccccc2)C(=O)/C(=C/c2ccccc2)C1	MCF10A rereplic inconclusive, KB-3-1 tox inconclusive, IL1B secr inh inconclusive, SW480 rereplic inconclusive
O=S(=O)(c1ccc(Cl)cc1)c1nc(-c2cccs2)oc1SCc1ccc(F)cc1	KB-V1 MDR tox inconclusive (no result: MCF10A rereplic, IL1B secr inh, SW480 rereplic)
Cc1cc(C)c2c(N)c(C(=O)c3ccccc3)oc2n1	MCF10A rereplic inconclusive, KB-V1 MDR tox inconclusive
COc1ccccc1-c1cnn2c(NC3CCCC3)cc(C)nc12	MCF10A rereplic 16µM, KB-V1 MDR tox inconclusive
Cc1ccc(-c2noc(CCCC(=O)N3CCOCC3)n2)cc1	none
CC(NC(=S)NC1CCCCC1)c1ccc(C(C)(C)C)cc1 (stereo not given)	MCF10A rereplic 5.8µM, KB-V1 MDR tox 12µM, KB-3-1 tox inconclusive
COc1ccc2c(c1)CCc1c(C(=O)NCCN3CCOCC3)noc1-2	KB-V1 MDR tox 12µM
Cc1cc(C(=O)Nc2ccc(Nc3ccccc3)cc2)ccc1[N+](=O)[O-]	MCF10A rereplic inconclusive, KB-V1 MDR tox inconclusive, KB-3-1 tox inconclusive, IL1B secr inh -65
Cn1ncc(N=Cc2ccc([N+](=O)[O-])cc2)c1C(=O)N1CCOCC1	none
O=[N+]([O-])c1ccc(-c2nc3ccc([N+](=O)[O-])cc3[nH]2)cc1	MCF10A rereplic inconclusive, KB-V1 MDR tox inconclusive, IL1B secr inh -90.6
CCOc1ccccc1CNC(=O)c1ccc2nc(N3CCC(C)CC3)sc2c1	none (no result: MCF10A rereplic, IL1B secr inh, SW480 rereplic)
C[C@@H]1CN([C@H](C)CO)S(=O)(=O)c2ccc(Br)cc2O[C@H]1CN(C)C(=O)Nc1ccccc1	KB-V1 MDR tox inconclusive, IL1B secr inh inconclusive (no result: MCF10A rereplic, SW480 rereplic)
Cc1cc(C)c2cc(CN(Cc3ccc4c(c3)OCO4)Cc3nnnn3Cc3ccco3)c(=O)[nH]c2c1	MCF10A rereplic inconclusive, KB-V1 MDR tox inconclusive, KB-3-1 tox inconclusive, IL1B secr inh -62
Cc1nc(N2CCc3ccccc3C2)[nH]c(=O)c1Cc1ccccc1	none
Cc1ccc(S(=O)(=O)N2CCN(C(=O)C(C)Cn3nc(C)c(C)c3C)CC2)cc1 (stereo not given)	none
CC(C)=CCC[C@](C)(O[C@@H]1O[C@H](CO[C@@H]2O[C@H](CO)[C@@H](O)[C@H](O)[C@H]2O)[C@@H](O)[C@H](O)[C@H]1O)C1CC[C@]2(C)C1C(=O)CC1[C@@]3(C)CC[C@H](O[C@H]4O[C@@H](CO)[C@H](O)[C@@H](O)[C@@H]4O)C(C)(C)C3CC[C@]12C (stereo not given in full)	none
CCOC(=O)/C=C/C(=O)OCC(=O)NCc1ccccc1	MCF10A rereplic inconclusive, KB-V1 MDR tox inconclusive, IL1B secr inh -91, SW480 rereplic inconclusive
